What was measured:
Assay in all cases: DAPPL (digital affinity profiling via proximity ligation, sequencing); 10 mM Tris-HCl pH 7.5, 50 mM NaCl, 1 mM DTT, 4% glycerol, room temperature, 30 min; GST-TFs on glutathione beads, 16-mer random dsDNA library, 0.1% formaldehyde crosslink after washing; high values mean tight binding
Conditions in all cases: protein: recombinant; tags: N-terminal GST; dsDNA, one strand shown
ELK1 = biological target: T1, ELK1 (Homo sapiens, UniProt P19419 1-428)
T1 sequence: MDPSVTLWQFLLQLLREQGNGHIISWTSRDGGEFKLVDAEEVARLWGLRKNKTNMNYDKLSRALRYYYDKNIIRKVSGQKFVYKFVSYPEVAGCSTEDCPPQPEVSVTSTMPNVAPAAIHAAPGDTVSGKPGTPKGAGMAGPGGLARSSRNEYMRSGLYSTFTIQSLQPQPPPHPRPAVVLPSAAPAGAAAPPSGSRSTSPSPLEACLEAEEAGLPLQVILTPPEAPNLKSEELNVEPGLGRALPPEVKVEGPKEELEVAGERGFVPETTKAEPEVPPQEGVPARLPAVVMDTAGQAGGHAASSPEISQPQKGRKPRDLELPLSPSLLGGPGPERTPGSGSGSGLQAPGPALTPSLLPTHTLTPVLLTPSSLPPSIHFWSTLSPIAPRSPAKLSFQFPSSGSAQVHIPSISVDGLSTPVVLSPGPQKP
Procedure, shortened: (§1)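 The binding signal reported is, for every hexamer, its read frequency for a factor over its read frequency for the tag-only sample. Reads came from pools of yeast-expressed, GST-fused human transcription factors on glutathione beads, barcoded with DNA and mixed with that sample, which were incubated with 200 nmole of a random double-stranded 16-mer DNA library in Tris/NaCl/DTT/glycerol buffer at room temperature for 30 min. After washing, the pools were crosslinked with 0.1% formaldehyde, proximity-ligated with BsaI/T4 ligase for 1 h at 37 °C, PCR-amplified and sequenced on an Illumina NextSeq500.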

GABPA = biological target: T2, GABPA (Homo sapiens, UniProt Q06546 1-454)
T2 sequence: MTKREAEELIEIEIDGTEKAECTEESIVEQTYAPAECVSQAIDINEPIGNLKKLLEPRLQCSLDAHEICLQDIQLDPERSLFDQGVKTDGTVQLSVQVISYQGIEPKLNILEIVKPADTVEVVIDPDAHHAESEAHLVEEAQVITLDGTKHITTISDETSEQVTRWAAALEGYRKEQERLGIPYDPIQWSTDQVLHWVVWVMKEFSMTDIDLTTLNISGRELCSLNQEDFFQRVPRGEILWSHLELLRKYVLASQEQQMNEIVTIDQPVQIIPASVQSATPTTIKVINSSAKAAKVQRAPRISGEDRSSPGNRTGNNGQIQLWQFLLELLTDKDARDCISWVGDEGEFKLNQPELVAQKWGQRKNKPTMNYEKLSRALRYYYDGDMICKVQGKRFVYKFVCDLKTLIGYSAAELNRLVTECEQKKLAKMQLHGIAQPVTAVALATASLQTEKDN
Procedure, shortened: as §1

ERG = biological target: T3, ERG (Homo sapiens, UniProt P11308 1-479)
T3 sequence: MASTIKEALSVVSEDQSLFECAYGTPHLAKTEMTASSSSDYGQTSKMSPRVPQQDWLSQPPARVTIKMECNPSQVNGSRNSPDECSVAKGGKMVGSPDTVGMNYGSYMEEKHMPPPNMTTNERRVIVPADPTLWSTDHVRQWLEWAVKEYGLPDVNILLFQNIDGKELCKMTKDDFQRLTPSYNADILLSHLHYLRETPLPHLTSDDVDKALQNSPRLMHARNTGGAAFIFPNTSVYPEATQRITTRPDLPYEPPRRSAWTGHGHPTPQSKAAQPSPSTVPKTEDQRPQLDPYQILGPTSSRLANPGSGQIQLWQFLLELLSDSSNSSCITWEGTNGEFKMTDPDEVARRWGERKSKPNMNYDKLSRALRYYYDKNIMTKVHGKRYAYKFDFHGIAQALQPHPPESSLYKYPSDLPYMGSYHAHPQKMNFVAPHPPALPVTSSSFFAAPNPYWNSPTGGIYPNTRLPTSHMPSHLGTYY
Procedure, shortened: as §1

ELF1 = ELF1 (Homo sapiens, UniProt P32519 1-619)
Chain of ELF1 (P32519 whole entry): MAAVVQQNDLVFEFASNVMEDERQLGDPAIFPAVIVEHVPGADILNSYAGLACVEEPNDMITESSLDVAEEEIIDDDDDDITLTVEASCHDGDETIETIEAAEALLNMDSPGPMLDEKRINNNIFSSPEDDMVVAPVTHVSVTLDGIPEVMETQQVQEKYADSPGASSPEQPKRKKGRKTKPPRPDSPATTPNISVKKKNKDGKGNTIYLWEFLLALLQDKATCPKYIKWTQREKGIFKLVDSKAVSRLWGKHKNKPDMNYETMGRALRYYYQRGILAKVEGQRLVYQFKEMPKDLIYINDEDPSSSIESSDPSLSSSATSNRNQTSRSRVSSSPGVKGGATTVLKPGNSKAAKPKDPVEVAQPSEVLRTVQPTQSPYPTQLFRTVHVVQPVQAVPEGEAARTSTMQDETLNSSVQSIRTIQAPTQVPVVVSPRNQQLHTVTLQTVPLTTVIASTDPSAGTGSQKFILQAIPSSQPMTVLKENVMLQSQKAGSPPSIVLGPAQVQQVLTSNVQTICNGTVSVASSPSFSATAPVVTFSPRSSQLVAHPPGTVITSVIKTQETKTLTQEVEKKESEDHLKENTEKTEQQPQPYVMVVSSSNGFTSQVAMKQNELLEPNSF
Procedure, shortened: as §1

EHF = biological target: T4, EHF (Homo sapiens, UniProt Q9NZC4 1-300)
T4 sequence: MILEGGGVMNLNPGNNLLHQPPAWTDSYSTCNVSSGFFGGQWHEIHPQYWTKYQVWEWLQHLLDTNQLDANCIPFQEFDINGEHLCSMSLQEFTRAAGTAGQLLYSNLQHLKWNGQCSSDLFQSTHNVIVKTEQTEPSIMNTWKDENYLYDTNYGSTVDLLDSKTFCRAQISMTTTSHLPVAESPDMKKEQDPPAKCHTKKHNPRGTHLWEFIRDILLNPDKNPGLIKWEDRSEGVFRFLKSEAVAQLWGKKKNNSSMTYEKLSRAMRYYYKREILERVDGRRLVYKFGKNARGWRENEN
Procedure, shortened: as §1

SPIB = SPIB (Homo sapiens, UniProt Q01892 1-262)
Chain of SPIB (Q01892 whole entry): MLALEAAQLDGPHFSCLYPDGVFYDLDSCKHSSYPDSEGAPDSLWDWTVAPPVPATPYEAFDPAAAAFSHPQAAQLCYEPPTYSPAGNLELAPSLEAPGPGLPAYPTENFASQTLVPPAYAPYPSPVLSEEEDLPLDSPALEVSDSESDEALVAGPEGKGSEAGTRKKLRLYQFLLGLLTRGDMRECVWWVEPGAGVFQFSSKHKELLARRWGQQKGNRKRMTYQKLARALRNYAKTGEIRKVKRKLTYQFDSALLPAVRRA
Procedure, shortened: as §1

FEV = biological target: T5, FEV (Homo sapiens, UniProt Q99581 1-238)
T5 sequence: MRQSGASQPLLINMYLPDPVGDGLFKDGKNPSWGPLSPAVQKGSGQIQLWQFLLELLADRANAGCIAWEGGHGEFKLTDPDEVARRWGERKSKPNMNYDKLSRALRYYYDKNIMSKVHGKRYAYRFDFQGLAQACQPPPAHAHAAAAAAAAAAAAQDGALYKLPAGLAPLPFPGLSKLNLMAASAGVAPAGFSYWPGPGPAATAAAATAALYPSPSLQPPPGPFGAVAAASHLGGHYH
Procedure, shortened: as §1

ETV5 = ETV5 (Homo sapiens, UniProt P41161 1-510)
Chain of ETV5 (P41161 whole entry): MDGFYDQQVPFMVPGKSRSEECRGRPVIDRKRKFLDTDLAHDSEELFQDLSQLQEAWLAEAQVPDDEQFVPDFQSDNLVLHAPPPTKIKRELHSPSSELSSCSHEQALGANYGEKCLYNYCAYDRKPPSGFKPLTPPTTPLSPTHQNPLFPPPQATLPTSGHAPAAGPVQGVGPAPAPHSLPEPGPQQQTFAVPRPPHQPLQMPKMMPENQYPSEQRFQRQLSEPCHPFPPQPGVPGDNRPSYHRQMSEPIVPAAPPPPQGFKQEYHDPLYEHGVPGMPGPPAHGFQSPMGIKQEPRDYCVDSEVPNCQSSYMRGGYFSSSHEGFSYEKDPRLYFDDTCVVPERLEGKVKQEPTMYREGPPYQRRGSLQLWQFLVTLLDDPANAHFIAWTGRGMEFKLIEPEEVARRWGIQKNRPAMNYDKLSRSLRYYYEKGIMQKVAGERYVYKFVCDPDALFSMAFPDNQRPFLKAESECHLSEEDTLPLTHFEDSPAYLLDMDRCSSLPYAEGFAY
Procedure, shortened: as §1

ELF4 = ELF4 (Homo sapiens, UniProt Q99607 1-663)
Chain of ELF4 (Q99607 whole entry): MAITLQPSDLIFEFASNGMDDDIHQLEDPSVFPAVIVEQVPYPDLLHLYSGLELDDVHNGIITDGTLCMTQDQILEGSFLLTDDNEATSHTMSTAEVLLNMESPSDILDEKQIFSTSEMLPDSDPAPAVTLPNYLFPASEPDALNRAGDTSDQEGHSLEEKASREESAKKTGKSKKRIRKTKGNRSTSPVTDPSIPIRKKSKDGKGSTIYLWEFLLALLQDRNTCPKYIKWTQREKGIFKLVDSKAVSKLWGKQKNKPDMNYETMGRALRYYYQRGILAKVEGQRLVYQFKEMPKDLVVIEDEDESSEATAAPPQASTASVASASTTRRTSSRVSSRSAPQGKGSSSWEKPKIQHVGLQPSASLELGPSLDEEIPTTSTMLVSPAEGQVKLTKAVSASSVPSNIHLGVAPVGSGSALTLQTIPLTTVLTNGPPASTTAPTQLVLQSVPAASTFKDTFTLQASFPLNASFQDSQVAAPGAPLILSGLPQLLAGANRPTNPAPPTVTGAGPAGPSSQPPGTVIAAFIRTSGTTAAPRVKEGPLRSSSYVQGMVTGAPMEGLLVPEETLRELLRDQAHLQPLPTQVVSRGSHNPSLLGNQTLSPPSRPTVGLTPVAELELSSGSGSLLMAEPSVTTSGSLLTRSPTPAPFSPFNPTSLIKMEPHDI
Procedure, shortened: as §1

ELK4 = biological target: T6, ELK4 (Homo sapiens, UniProt P28324-2 1-405)
T6 sequence: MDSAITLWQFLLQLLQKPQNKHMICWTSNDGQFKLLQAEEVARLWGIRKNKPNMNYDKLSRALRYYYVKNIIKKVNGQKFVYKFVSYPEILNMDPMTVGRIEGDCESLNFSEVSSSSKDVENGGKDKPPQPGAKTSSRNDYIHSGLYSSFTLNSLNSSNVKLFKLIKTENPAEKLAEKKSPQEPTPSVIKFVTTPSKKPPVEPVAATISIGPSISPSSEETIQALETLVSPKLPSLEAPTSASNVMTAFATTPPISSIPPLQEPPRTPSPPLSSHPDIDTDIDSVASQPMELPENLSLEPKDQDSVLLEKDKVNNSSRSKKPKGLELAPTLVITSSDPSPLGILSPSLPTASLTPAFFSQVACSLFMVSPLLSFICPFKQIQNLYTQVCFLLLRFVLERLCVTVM
Procedure, shortened: as §1

ETV2 = biological target: T7, ETV2 (Homo sapiens, UniProt O00321 1-342)
T7 sequence: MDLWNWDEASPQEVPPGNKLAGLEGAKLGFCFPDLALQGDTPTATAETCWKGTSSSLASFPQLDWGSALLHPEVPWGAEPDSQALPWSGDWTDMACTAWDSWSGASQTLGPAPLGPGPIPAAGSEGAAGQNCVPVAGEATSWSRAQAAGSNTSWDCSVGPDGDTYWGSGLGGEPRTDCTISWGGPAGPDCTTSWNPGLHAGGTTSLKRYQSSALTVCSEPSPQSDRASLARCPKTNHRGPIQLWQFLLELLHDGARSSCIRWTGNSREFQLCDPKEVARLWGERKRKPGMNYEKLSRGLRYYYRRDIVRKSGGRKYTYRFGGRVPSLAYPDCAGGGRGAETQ
Procedure, shortened: as §1

ELF3 = biological target: T8, ELF3 (Homo sapiens, UniProt P78545 1-371)
T8 sequence: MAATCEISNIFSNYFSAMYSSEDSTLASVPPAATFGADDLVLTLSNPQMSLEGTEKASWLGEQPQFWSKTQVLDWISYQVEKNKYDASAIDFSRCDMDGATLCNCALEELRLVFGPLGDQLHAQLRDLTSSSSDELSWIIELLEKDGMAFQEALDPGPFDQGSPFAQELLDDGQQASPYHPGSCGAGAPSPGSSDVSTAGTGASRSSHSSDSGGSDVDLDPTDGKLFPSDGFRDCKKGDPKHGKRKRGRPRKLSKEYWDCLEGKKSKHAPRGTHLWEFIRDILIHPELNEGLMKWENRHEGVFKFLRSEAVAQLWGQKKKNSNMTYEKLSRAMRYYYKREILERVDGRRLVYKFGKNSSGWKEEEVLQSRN
Procedure, shortened: as §1

ETV1 = ETV1 (Homo sapiens, UniProt P50549 1-477)
Chain of ETV1 (P50549 whole entry): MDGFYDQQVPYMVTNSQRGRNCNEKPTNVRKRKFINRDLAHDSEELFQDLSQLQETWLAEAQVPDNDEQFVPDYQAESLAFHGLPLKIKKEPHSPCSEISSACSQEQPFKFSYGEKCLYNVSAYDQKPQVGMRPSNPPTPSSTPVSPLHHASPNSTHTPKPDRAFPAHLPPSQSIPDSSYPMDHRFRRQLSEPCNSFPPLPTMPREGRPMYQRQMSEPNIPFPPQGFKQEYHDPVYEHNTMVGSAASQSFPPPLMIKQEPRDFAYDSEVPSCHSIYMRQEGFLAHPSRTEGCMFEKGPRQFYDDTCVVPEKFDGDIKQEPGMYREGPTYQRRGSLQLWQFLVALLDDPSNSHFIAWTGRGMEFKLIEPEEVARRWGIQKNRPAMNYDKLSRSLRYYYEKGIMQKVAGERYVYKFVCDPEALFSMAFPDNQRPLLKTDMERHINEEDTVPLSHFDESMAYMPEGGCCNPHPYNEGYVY
Procedure, shortened: as §1

ERF = biological target: T9, ERF (Homo sapiens, UniProt P50548 1-548)
T9 sequence: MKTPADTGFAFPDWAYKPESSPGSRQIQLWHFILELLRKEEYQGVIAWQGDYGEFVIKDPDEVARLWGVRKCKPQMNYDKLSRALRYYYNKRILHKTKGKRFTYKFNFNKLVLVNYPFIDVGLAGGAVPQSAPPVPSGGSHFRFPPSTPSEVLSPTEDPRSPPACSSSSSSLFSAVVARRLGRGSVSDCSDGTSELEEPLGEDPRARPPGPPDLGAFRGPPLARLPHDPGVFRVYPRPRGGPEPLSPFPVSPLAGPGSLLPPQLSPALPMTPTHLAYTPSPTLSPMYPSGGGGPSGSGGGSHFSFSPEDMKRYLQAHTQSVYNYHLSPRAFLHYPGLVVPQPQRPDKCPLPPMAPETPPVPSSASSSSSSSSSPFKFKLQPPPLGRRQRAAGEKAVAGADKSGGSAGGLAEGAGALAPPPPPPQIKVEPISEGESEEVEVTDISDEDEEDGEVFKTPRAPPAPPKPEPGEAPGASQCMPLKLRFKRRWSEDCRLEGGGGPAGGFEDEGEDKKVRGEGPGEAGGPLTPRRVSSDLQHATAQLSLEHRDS
Procedure, shortened: as §1

ETV3L = biological target: T10, ETV3L (Homo sapiens, UniProt Q6ZN32 1-361)
T10 sequence: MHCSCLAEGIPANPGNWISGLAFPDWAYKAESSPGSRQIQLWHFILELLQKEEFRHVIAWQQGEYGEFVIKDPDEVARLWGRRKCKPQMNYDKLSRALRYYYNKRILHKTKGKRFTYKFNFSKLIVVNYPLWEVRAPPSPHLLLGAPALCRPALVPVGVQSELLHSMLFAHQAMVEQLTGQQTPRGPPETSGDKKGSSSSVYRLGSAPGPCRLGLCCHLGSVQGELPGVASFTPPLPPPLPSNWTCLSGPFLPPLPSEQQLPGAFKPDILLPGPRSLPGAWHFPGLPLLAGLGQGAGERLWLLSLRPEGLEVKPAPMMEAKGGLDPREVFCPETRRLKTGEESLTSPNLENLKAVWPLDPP
Procedure, shortened: as §1

ETS2 = biological target: T11, ETS2 (Homo sapiens, UniProt P15036 1-469)
T11 sequence: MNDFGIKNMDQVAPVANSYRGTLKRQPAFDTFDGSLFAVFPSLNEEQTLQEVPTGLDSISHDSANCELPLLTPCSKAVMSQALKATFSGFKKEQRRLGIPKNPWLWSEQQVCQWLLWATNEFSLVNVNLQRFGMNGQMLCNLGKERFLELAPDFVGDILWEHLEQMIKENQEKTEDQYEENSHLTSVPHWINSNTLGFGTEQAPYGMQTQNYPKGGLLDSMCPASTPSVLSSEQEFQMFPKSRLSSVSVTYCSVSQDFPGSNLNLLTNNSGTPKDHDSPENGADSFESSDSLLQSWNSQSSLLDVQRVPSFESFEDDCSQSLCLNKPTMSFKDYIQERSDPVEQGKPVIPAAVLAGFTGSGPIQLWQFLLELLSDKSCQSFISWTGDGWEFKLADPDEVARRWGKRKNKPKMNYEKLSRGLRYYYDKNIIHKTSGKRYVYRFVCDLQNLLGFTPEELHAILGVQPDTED
Procedure, shortened: as §1

ETV7 = biological target: T12, ETV7 (Homo sapiens, UniProt Q9Y603 1-341)
T12 sequence: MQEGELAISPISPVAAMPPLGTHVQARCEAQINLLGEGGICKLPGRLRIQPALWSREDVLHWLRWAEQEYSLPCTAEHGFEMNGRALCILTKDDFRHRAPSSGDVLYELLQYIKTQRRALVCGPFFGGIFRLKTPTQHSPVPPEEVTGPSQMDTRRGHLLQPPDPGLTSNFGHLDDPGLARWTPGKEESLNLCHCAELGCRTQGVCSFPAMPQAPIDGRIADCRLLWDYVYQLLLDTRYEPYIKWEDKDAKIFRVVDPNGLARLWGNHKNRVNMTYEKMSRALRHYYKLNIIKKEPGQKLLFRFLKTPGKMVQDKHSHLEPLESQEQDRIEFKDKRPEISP
Procedure, shortened: as §1

ETV3 = biological target: T13, ETV3 (Homo sapiens, UniProt P41162-2 1-143)
T13 sequence: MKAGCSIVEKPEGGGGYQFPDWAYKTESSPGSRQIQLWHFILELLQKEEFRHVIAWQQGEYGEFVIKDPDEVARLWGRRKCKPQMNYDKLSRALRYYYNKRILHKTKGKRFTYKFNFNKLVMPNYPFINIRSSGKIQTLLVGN
Procedure, shortened: as §1

ETV6 = ETV6 (Homo sapiens, UniProt P41212 1-452)
Chain of ETV6 (P41212 whole entry): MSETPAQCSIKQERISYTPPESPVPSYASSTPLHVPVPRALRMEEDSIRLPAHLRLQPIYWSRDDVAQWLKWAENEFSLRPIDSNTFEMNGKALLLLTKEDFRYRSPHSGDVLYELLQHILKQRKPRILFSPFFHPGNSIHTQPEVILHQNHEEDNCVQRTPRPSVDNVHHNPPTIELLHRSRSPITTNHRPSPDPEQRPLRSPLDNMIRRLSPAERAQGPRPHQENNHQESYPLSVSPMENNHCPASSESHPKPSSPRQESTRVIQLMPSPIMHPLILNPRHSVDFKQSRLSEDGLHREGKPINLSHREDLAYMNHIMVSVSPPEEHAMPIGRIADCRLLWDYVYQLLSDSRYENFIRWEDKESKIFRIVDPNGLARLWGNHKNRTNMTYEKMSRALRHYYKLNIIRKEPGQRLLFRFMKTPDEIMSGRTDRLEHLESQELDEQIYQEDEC
Procedure, shortened: as §1

Sequence: GCGTCT
- binding signal (ELK1): 1.05 fold enrichment (6-mer frequency, TF over GST control)
- binding signal (GABPA): 1.02 fold enrichment (6-mer frequency, TF over GST control)
- binding signal (ERG): 1.08 fold enrichment (6-mer frequency, TF over GST control)
- binding signal (ELF1): 1.08 fold enrichment (6-mer frequency, TF over GST control)
- binding signal (EHF): 1.08 fold enrichment (6-mer frequency, TF over GST control)
- binding signal (SPIB): 1.19 fold enrichment (6-mer frequency, TF over GST control)
- binding signal (FEV): 1.08 fold enrichment (6-mer frequency, TF over GST control)
- binding signal (ETV5): 1.04 fold enrichment (6-mer frequency, TF over GST control)
- binding signal (ELF4): 1.04 fold enrichment (6-mer frequency, TF over GST control)
- binding signal (ELK4): 1.11 fold enrichment (6-mer frequency, TF over GST control)
- binding signal (ETV2): 1.1 fold enrichment (6-mer frequency, TF over GST control)
- binding signal (ELF3): 1.34 fold enrichment (6-mer frequency, TF over GST control)
- binding signal (ETV1): 1.18 fold enrichment (6-mer frequency, TF over GST control)
- binding signal (ERF): 1.12 fold enrichment (6-mer frequency, TF over GST control)
- binding signal (ETV3L): 1.1 fold enrichment (6-mer frequency, TF over GST control)
- binding signal (ETS2): 1.04 fold enrichment (6-mer frequency, TF over GST control)
- binding signal (ETV7): 1.1 fold enrichment (6-mer frequency, TF over GST control)
- binding signal (ETV3): 1.11 fold enrichment (6-mer frequency, TF over GST control)
- binding signal (ETV6): 1.04 fold enrichment (6-mer frequency, TF over GST control)

Reference: PMC7862700, “An all-to-all approach to the identification of sequence-specific readers for epigenetic DNA modifications on cytosine”
